# PubChem BioAssay
# Active and inactive are the calls of the source.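 The calls were made as follows, unless noted: active = inhibition above the screen-wide mean plus 3 SD, about 51%; inactive = the rest.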
# How the values were obtained:
# [1] = reduced mouse 2C T cell binding to pMHC/ICAM-1 vesicles – MLPCN validation set, flow cytometry, LFA-1/ICAM-1 modulator project, pilot screen (AID 2523;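 active = response below a set limit, under 55% cells CD8-positive and vesicle-bound, and CD8 cells' 90th-percentile brightness under 279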;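 as to vesicle binding response: mean PE anti-B7-1 fluorescence of CD8+ cells relative to row control; 100% = QL9-loaded vesicles with DMSO vehicle in the same plate row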); details: 2C mouse CD8+ T cells, at 7 µM, stronger effect = lower value; double positive events: measured here: CD8+/vesicle+ event percentage
# [2] = target: Integrin beta-1 (Homo sapiens) + Integrin alpha-4 (Homo sapiens) (UniProt P13612+P05556); assay: alpha4beta1 integrin LIBS antibody binding reduction – U937 cells, HUTS-21 mAb, flow cytometry, validation set, VLA-4 allosteric modulator project, pilot screen (AID 2674;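 active = inhibition above 50%, about 3 SD of the validation set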;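 also: antibody binding induced by the VLA-4 ligand LDV present at three times its Kd; 0% = LDV ligand with antibody and no compound and 100% = antibody without LDV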); details: HUTS-21 LIBS mAb binding, at 6.7 µM, stronger effect = higher value, binding induced by LDV ligand
# [3] = calorie-restriction mimetic ROS inhibitors, yeast – validation compound set, pilot screen (AID 2706;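 active = superoxide response below 65% of plate, a cut near 3 SD across the whole screen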;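 also: yeast exposed to compound for one week at 30 degrees C before staining; 100% = mean of all compound wells on the same plate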); details: S. cerevisiae aging, superoxide DHE fluorescence; at 10 µM, stronger effect = lower value
# [4] = target: Beta-adrenergic receptor kinase 1 (Homo sapiens) (UniProt P25098); assay: GRK2 binders displacing RNA aptamer, biochemical, validation, human GRK2, bead flow cytometry (AID 488806;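 active = aptamer binding inhibition above 30%, about 3 SD of noise from non-fluorescent compounds; inactive = inhibition at or below 30%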); details: bead-bound GRK2, FAM-aptamer displacement, at 10 µM, stronger effect = higher value
# [5] = target: Beta-2 adrenergic receptor (Homo sapiens) (UniProt P07550); assay: agonist-induced loss of surface beta2AR – cell-based, FAP fluorogen, flow cytometry, validation set, pilot screen (AID 504459;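 active = percent response above 42, roughly 3 SD of non-fluorescent test compounds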;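 also: agonist-driven loss of surface beta2AR via internalization measured by FAP dye flow cytometry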); details: Am2.2-beta2AR cells, at 10 µM, stronger effect = higher value
# [6] = target: AP-2 complex subunit beta (Homo sapiens) (UniProt P63010); assay: beta-arrestin/AP2 interaction blockers – biochemical, validation set, GST-AP2 beads, flow cytometry, pilot screen (AID 504541;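 active = inhibition above 54%, about 3 SD of non-fluorescent compounds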;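 also: AP2 carries R879A mutation and is captured from E. coli lysate; bead-bound FITC arrestin peptide fluorescence measuring arrestin peptide binding to AP2; 0% = DMSO wells and 100% = excess unlabeled arrestin peptide control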); details: FITC arrestin peptide, at 10 µM, stronger effect = higher value, AP2 beta2 appendage fragment, R879A mutant
# [7] = cytosolic pH regulators acting via V-ATPase – S. cerevisiae, pHLuorin, HTS validation (AID 504600; in the data active = response above about 15%;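 also: plate controls were DMSO for no effect and reference compound for full effect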); details: V-ATPase proton transport, at 10 µM, stronger effect = higher value
# [8] = test system: anti-desmoglein-3 scFv antibody binding to human DSG3; assay: blockers of pathogenic pemphigus antibody–desmoglein-3 binding – biochemical, validation compound set, bead-based, flow cytometry, pilot screen (AID 588368;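 active = binding below the plate cutoff, the plate median minus 3 SD, with a reading above zero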;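 also: signal is the median channel fluorescence of bead-bound GFP antibody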); details: Protein G beads, DSG3-Fc, scFv-GFP binding, at 10 µM, stronger effect = lower value
# [9] = Nile Red efflux blockade in pump-expressing yeast – validation compound set, multiplex, phenotypic, pilot screen (AID 588506;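 active = efflux inhibition above 0.42, the validation set average plus 4 SD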;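 also: Nile Red retained in cells so higher fluorescence means more efflux inhibition; 0 = negative control wells and 1 = enniatin B 25 µM full block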); details: S. cerevisiae pump-expressing triplex, Nile Red efflux flow cytometry; at 10 µM; stronger effect = higher value; the pumps come from Candida albicans
# [10] = target: ATP-binding cassette sub-family B member 6 (Homo sapiens) (UniProt Q9NP58); assay: blockers of ABCB6-driven porphyrin uptake – K562-ABCB6 cells, flow cytometry, validation set, pilot screen (AID 588550); details: K562-ABCB6 porphyrin accumulation, 1 h, at 10 µM, stronger effect = higher value;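 also: 0% = DMSO wells and 100% = benzethonium chloride 70 µM positive control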
# [11] = AML differentiation inducers, ER-HoxA9 marrow cells – cell-based, GFP/MAC1 double positive, flow cytometry, validation set, primary screen (AID 588685;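 active = differentiation response of at least 50%, scaled between solvent and reference control, from cells with both markers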;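 also: compound exposure lasts four days before antibody staining and flow analysis; 0% = DMSO wells and 100% = 5 µM fulvestrant positive control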); details: stronger effect = higher value, normalized: vehicle 0, fulvestrant 100
# AP-2 complex subunit beta (Homo sapiens), sequence (P63010 whole entry, looked up, the tested form may be a part, one chain of several): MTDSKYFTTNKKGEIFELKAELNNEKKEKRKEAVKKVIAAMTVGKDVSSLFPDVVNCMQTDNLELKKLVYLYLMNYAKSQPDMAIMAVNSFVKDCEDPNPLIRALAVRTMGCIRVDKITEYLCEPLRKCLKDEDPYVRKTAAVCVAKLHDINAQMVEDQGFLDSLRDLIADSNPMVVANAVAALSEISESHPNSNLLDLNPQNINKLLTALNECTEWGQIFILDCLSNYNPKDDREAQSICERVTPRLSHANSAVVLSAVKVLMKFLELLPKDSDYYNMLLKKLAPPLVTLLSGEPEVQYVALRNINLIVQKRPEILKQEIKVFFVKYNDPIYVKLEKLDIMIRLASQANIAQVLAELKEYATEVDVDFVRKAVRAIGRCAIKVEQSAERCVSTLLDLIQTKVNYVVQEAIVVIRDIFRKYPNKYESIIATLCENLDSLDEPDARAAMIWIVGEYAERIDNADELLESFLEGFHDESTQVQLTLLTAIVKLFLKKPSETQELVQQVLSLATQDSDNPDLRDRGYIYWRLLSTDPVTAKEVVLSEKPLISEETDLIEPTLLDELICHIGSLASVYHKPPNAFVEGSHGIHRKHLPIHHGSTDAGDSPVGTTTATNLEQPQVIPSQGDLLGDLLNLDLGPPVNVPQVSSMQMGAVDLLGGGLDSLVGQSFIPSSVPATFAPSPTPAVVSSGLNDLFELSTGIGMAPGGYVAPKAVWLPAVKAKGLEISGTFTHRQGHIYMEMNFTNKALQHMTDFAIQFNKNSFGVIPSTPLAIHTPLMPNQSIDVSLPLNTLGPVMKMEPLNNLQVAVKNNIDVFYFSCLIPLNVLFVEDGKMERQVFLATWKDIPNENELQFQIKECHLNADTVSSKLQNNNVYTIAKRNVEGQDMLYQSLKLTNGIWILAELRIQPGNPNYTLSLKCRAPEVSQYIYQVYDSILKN
# Integrin beta-1 (Homo sapiens) + Integrin alpha-4 (Homo sapiens), sequence (P05556 whole entry, looked up): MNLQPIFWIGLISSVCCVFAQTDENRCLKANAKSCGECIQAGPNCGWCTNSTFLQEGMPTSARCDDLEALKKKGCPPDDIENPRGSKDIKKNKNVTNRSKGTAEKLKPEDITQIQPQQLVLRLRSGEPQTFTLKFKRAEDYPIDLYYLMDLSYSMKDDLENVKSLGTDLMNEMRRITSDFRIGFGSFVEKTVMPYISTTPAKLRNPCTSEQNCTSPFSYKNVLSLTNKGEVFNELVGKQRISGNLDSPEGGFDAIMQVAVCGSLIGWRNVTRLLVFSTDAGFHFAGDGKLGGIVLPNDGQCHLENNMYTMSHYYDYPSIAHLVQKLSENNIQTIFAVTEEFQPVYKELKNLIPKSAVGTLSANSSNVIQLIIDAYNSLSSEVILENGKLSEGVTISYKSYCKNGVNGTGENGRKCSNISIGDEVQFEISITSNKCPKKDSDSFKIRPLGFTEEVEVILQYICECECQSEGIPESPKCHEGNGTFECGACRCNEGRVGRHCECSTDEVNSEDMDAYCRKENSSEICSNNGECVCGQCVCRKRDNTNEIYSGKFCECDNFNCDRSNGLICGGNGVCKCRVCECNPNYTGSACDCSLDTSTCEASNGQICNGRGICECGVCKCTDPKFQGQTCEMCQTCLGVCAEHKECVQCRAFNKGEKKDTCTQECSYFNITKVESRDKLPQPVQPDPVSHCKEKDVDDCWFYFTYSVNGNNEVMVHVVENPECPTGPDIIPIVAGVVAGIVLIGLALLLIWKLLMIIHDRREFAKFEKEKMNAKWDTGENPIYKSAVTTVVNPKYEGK
# Integrin beta-1 (Homo sapiens) + Integrin alpha-4 (Homo sapiens), sequence (P13612 whole entry, looked up): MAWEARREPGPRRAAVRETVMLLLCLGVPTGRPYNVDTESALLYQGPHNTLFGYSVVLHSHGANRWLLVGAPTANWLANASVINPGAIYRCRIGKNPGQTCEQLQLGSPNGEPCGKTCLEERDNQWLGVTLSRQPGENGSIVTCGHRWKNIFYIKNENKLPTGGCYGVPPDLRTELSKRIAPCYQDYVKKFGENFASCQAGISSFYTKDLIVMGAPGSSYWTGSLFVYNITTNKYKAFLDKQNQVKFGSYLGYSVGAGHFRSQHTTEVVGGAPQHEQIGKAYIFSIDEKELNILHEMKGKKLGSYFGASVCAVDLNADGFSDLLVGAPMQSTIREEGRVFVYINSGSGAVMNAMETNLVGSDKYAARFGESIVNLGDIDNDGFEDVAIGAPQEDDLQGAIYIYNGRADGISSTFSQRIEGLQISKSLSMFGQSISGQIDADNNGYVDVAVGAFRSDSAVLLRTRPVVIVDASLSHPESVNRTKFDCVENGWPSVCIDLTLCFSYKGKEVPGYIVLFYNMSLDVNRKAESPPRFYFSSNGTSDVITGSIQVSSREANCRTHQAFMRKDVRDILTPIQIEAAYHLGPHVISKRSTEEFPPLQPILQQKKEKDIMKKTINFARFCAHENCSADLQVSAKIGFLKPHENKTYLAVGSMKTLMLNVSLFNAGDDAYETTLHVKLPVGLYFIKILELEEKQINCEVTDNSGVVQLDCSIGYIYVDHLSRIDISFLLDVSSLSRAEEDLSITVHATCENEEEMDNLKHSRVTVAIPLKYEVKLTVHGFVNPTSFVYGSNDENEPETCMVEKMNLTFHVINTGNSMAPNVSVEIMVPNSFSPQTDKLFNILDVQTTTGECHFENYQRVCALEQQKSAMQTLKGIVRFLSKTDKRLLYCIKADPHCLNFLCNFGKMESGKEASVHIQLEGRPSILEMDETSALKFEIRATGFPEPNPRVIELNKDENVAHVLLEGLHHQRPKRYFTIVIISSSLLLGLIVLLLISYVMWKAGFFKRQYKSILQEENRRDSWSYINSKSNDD
# Beta-adrenergic receptor kinase 1 (Homo sapiens), sequence (P25098 whole entry, looked up): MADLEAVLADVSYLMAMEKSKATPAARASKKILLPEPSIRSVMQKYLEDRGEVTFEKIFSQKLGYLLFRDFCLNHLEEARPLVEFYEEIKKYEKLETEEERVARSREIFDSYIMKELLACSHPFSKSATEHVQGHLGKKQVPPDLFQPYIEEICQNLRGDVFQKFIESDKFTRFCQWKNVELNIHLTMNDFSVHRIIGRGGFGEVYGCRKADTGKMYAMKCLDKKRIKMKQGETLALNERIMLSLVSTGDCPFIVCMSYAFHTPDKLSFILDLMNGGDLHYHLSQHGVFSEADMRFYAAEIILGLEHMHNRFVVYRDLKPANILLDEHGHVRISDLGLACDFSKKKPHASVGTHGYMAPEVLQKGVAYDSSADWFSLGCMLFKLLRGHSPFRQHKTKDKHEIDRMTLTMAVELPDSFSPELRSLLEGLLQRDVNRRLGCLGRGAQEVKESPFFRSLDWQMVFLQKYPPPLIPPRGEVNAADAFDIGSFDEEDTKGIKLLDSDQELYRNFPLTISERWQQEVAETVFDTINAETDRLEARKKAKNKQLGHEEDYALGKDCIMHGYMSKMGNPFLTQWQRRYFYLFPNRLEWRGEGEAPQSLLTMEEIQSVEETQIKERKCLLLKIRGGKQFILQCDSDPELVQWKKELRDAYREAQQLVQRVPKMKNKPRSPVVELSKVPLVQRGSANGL
# Beta-2 adrenergic receptor (Homo sapiens), sequence (P07550 whole entry, looked up): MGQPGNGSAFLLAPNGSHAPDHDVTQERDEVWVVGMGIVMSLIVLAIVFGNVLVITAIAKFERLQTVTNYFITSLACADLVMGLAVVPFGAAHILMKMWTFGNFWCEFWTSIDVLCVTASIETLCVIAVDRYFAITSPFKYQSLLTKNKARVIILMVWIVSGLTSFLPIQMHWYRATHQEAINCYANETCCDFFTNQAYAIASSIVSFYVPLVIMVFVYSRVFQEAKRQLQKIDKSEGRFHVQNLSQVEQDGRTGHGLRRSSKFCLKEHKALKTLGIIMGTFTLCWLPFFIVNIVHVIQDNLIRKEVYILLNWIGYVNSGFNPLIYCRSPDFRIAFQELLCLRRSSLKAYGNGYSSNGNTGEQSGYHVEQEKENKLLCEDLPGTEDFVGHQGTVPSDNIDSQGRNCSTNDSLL
# ATP-binding cassette sub-family B member 6 (Homo sapiens), sequence (Q9NP58 whole entry, looked up): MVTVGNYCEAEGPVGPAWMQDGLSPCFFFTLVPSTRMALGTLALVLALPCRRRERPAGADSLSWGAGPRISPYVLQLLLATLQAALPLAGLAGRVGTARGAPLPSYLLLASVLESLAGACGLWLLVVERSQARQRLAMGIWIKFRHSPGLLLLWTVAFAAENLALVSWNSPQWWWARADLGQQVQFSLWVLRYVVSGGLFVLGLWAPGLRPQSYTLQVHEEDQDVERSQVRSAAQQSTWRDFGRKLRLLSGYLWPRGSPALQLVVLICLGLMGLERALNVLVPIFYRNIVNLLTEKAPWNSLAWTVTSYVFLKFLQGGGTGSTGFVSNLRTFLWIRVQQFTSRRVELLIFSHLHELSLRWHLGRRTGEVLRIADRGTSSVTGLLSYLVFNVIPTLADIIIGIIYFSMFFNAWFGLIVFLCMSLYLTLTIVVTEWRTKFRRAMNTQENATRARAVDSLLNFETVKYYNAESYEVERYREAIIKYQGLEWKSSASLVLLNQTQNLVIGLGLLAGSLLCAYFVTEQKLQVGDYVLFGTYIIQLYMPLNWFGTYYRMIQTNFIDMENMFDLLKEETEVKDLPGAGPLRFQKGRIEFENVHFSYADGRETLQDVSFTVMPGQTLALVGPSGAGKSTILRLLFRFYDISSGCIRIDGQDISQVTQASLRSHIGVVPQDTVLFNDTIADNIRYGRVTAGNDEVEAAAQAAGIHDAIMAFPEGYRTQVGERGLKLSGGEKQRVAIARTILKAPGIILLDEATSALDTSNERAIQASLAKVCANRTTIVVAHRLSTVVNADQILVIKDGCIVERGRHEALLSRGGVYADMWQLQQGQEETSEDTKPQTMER
SMILES,double positive events [1],vesicle binding response [1],inhibition [2],superoxide response (% of plate) [3],aptamer binding inhibition [4],response [5],inhibition [6],response [7],binding (% of control) [8],efflux inhibition (fraction of control) [9],inhibition [10],differentiation response [11]
CC1(C)CC(=O)C(C2(O)C(=O)Nc3ccccc32)CO1 (stereo unspecified),69%,183% (inactive),11.7% (inactive),92.3% (inactive),3% (inactive),7.56% (inactive),0.15% (inactive),2.36% (inactive),105% (inactive),0.12 (inactive),12% (inactive),-16.8% (inactive)
COc1ccc(CCN2CCC(Nc3nc4ccccc4n3Cc3ccc(F)cc3)CC2)cc1,44.8%,112% (inactive),16.3% (inactive),93.2% (inactive),-15% (inactive),34.8% (inactive),1.18% (inactive),4.6% (inactive),138% (inactive),0.415 (inactive),-38% (inactive),10.1% (inactive)
O=C(c1cc2cc(Br)ccc2o1)N1CCCCC1,63.8%,320% (inactive),10.5% (inactive),86.2% (inactive),-4% (inactive),-13.7% (inactive),-1.81% (inactive),-0.39% (inactive),73.3% (active),0.05 (inactive),6% (inactive),4% (inactive)
C[C@H](NC(=O)NCCc1ccccc1)C(=O)O,58.1%,252% (inactive),2.3% (inactive),104% (inactive),6% (inactive),0.08% (inactive),-3.97% (inactive),-4.57% (inactive),99.1% (inactive),-0.13 (inactive),3% (inactive),4% (inactive)
NC12CC3CC(C1)CC(O)(C3)C2,65.4%,201% (inactive),2.66% (inactive),95.4% (inactive),3% (inactive),-10% (inactive),-6.38% (inactive),2.64% (inactive),99% (inactive),0.14 (inactive),11% (inactive),4.15% (inactive)
C=CCN1C(=O)c2oc3ccccc3c(=O)c2C1c1ccc(O)c(OC)c1 (stereo unspecified),60.1%,150% (inactive),10.5% (inactive),102% (inactive),2% (inactive),105% (active),-0.24% (inactive),2.05% (inactive),99.1% (inactive),0.37 (inactive),0% (inactive),40.8% (inactive)
COc1ccc(CCNC(=O)CC(c2ccccc2)c2cccc(C)c2O)cc1OC (stereo unspecified),62.6%,190% (inactive),16.2% (inactive),96.3% (inactive),1% (inactive),5.7% (inactive),-1.67% (inactive),1.13% (inactive),101% (inactive),-0.46 (inactive),10% (inactive),-3.28% (inactive)
C[C@H]1O[C@H]1P(=O)(O)O,66.2%,197% (inactive),15.1% (inactive),95.9% (inactive),5% (inactive),-11.7% (inactive),6.72% (inactive),17.1% (active),103% (inactive),-0.09 (inactive),9% (inactive),12.8% (inactive)
Cn1c2ccc(CC(=O)O)cc2c2cc(CC(=O)O)ccc21,61.4%,244% (inactive),10.5% (inactive),92.3% (inactive),3% (inactive),-8.9% (inactive),2.08% (inactive),1.83% (inactive),101% (inactive),-0.21 (inactive),6% (inactive),8.8% (inactive)
CCOC(=O)C1C(=O)CC(C)(O)C(C(=O)OCC)C1/C=C/c1ccccc1 (stereo unspecified),61.6%,115% (inactive),2.93% (inactive),96.1% (inactive),2% (inactive),4.95% (inactive),1.5% (inactive),-0.5% (inactive),102% (inactive),-0.07 (inactive),-11% (inactive),-10.4% (inactive)
C[C@H](NC(=O)Nc1ccccc1F)C(=O)O,66%,272% (inactive),-12.7% (inactive),106% (inactive),6% (inactive),-5.56% (inactive),-4.89% (inactive),-9.72% (inactive),101% (inactive),-0.24 (inactive),7% (inactive),-10.4% (inactive)
COc1ccc(CCN=C(N)C(C)c2ccccc2)cc1OC (stereo unspecified),62.6%,238% (inactive),5.69% (inactive),93.8% (inactive),4% (inactive),-11.2% (inactive),-6.07% (inactive),-1.3% (inactive),97.3% (inactive),-0.04 (inactive),5% (inactive),7.82% (inactive)
CC(=O)c1c(C)[nH]c(C(=O)OCc2ccccc2)c1C,60.2%,120% (inactive),1.59% (inactive),103% (inactive),3% (inactive),-5.41% (inactive),9.32% (inactive),0.36% (inactive),103% (inactive),-0.25 (inactive),1% (inactive),-13.3% (inactive)
